Assay results as given in PubChem BioAssay AID1159580 (chemical genetic matrix, 2015).
Several values for one entry are separate records, joined by “and”; a condition that tells them apart may be missing. Identical values can stand only once. Screen size: about 5,500 compounds; about 2,000 (36%) were called active. Not shown: some 18% with an inconclusive outcome. No stated cut-off is given here; in the data, active means normalized growth mostly below about 0.91 (no sharp cut-off); inconclusive means no clear call, values can overlap the other calls; inactive means mostly above about 0.92. This is one part of the list.

Assay: chemical genetic growth profiling, strain panel (AID 1159580);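 further: tested at 20 µM; growth read once vehicle control cultures reached saturation at 30 °C; 1 = growth at the plate median or of vehicle wells; lower values mean less growth of the strain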
Conditions: S. cerevisiae deletion strains, growth OD

Measured: normalized growth

CCCCN1CCCCC1C(=O)Nc1c(C)cccc1C (configuration not stated)
inactive: locus YAL013W, strain DEP1, active compounds read low 1.02 | locus YAL021C, strain ccr4, active compounds read low 0.992 | locus YAL026C, strain drs2, active compounds read low 1.01 | locus YAL030W, strain snc1, active compounds read low 0.991 | locus YBL061C, strain skt5, active compounds read low 0.992 | locus YBR009C, strain hhf1, active compounds read low 0.976 | locus YBR021W, strain FUR4, active compounds read low 1.01 | locus YBR023C, strain chs3, active compounds read low 0.977 | locus YBR171W, strain sec66, active compounds read low 0.991 | locus YBR229C, strain ROT2, active compounds read low 1.02 | locus YBR231C, strain swc5, active compounds read low 0.995 | locus YBR279W, strain paf1, active compounds read low 0.994 | locus YCL011C, strain gbp2, active compounds read low 0.986 | locus YCL016C, strain dcc1, active compounds read low 1 | locus YCL029C, strain bik1, active compounds read low 0.986 | locus YCL061C, strain MRC1, active compounds read low 0.981 | locus YCL069W, strain vba3, active compounds read low 0.99 | locus YCR088W, strain abp1, active compounds read low 0.986 | locus YDL005C, strain med2, active compounds read low 0.984 | locus YDL035C, strain GPR1, active compounds read low 1.03 | locus YDL040C, strain nat1, active compounds read low 1 | locus YDL074C, strain BRE1, active compounds read low 1.01 | locus YDL101C, strain DUN1, active compounds read low 1.01 | locus YDL134C, strain PPH21, active compounds read low 1.01 | locus YDL185W, strain tfp1, active compounds read low 0.995 | locus YDL192W, strain arf1, active compounds read low 1 | locus YDR001C, strain nth1, active compounds read low 0.978 | locus YDR069C, strain doa4, active compounds read low 0.972 | locus YDR101C, strain arx1, active compounds read low 1 | locus YDR137W, strain rgp1, active compounds read low 0.965 | locus YDR150W, strain NUM1, active compounds read low 1.02 | locus YDR159W, strain sac3, active compounds read low 0.984 | locus YDR162C, strain NBP2, active compounds read low 1.02 | locus YDR195W, strain ref2 0.967 | locus YDR297W, strain sur2, active compounds read low 0.986 | locus YDR318W, strain mcm21, active compounds read low 0.995 | locus YDR334W, strain swr1, active compounds read low 0.969 | locus YDR335W, strain msn5, active compounds read low 0.987 | locus YDR388W, active compounds read low 0.986 | locus YDR392W, strain spt3, active compounds read low 0.991 | locus YDR502C, strain sam2, active compounds read low 1 | locus YEL003W, strain gim4, active compounds read low 0.983 | locus YEL037C, strain rad23, active compounds read low 0.993 | locus YEL061C, strain CIN8 (second series), active compounds read low 0.973 | locus YEL061C, strain CIN8, active compounds read low 1.01 | locus YER015W, strain faa2, active compounds read low 0.992 | locus YER016W, strain bim1, active compounds read low 0.987 | locus YER110C, active compounds read low 0.995 | locus YER111C, strain swi4, active compounds read low 1.01 | locus YER155C, strain BEM2 (second series), active compounds read low 0.997 | locus YER155C, strain BEM2, active compounds read low 1 | locus YER167W, strain BCK2, active compounds read low 1.03 | locus YFR010W, strain ubp6, active compounds read low 0.974 | locus YGL078C, strain dbp3, active compounds read low 0.996 | locus YGL086W, strain mad1, active compounds read low 1.01 | locus YGL167C, strain pmr1, active compounds read low 0.992 | locus YGL173C, strain kem1, active compounds read low 1.01 | locus YGL227W, strain vid30, active compounds read low 0.973 | locus YGL240W, strain doc1, active compounds read low 0.98 | locus YGL248W, strain PDE1, active compounds read low 1.02 | locus YGL253W, strain hxk2, active compounds read low 0.994 | locus YGR078C, strain PAC10, active compounds read low 1.01 | locus YGR135W, strain pre9, active compounds read low 0.997 | locus YGR229C, strain SMI1, active compounds read low 1.01 | locus YGR252W, strain gcn5, active compounds read low 1.06 | locus YHR013C, strain ard1, active compounds read low 0.988 | locus YHR027C, strain rpn1, active compounds read low 0.99 | locus YHR030C, strain SLT2, active compounds read low 1.01 and 0.987 | locus YHR079C, strain IRE1 (second series), active compounds read low 0.99 | locus YHR079C, strain IRE1, active compounds read low 0.975 | locus YHR094C, strain hxt1, active compounds read low 0.997 | locus YHR129C, strain ARP1, active compounds read low 1.01 | locus YHR142W, strain chs7, active compounds read low 0.999 | locus YHR200W, strain rpn10, active compounds read low 0.986 | locus YIL066C, strain RNR3, active compounds read low 1.01 | locus YIL073C, strain SPO22, active compounds read low 0.989 | locus YIL125W, strain kgd1, active compounds read low 0.997 | locus YIR030C, strain dcg1, active compounds read low 0.992 | locus YJL092W, strain hpr5, active compounds read low 0.969 | locus YJL095W, strain BCK1 (second series), active compounds read low 0.995 | locus YJL095W, strain BCK1, active compounds read low 1 and 0.971 | locus YJL115W, strain asf1, active compounds read low 0.998 | locus YJL129C, strain trk1, active compounds read low 0.966 | locus YJL134W, strain LCB3, active compounds read low 1.01 | locus YJL154C, strain vps35, active compounds read low 0.991 | locus YJL164C, strain tpk1, active compounds read low 0.978 | locus YJL166W, strain qcr8, active compounds read low 0.994 | locus YJL168C, strain set2, active compounds read low 0.99 | locus YJL187C, strain SWE1 (second series), active compounds read low 1.01 | locus YJL187C, strain SWE1, active compounds read low 0.99 | locus YJR043C, strain POL32, active compounds read low 1.01 | locus YJR066W, strain TOR1, active compounds read low 0.957
